# SMN2 splice enh – increases expression of the SMN2 splice variant; HEK293 SMN2-luciferase splicing reporter, luminescence, 30-36 h; Potency, µM (top dose mostly 46.1 µM), for inactives: at the highest dose activity change, positive = activation, actives largely listed as activators; 2.8% of 210,000 active; also: % of control where 0% means no effect; nearly all actives have a fitted effect of over 55% in size
#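 HEK293 cells carry an SMN2 […]–luciferase reporter in which exon 7 inclusion puts luciferase in frame. Cells were plated 10-12 h before compound addition, then incubated 30-36 h at 37C. ONE-Glo luminescence was read; sodium butyrate at 4.5 mM final served as control.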
# NPC1 promoter act – activates the NPC1 promoter; Huh7 NPC1 promoter luciferase reporter, 24 h; Potency, µM (highest dose often 9.22 µM), for inactives: at the top dose activation, actives largely listed as activators; 2.4% of 320,000 active; AID 485313; also: % of control where 0% means no effect; nearly all actives have a fitted effect of over 60% in size
#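 Stably transfected Huh7 (NPC1 promoter→luciferase), 1500 cells/well in Opti-MEM + 10% FBS, 2 h settle, then compound 24 h at 37 °C. Luminescence after 10 min with Amplite reagent.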
# Rab9 promoter act – activators of Rab9 promoter. Huh7 Rab9 promoter-luciferase reporter, luminescence, 24 h. Potency, µM (doses to about 9.22 µM), inactives show at the top dose activation, negative = inhibition, usual class: activators. 2.8% of 320,000 active; also: % of control where 0% means no effect; nearly all actives have a fitted effect of over 60% in size
#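 Rab9 promoter-driven luciferase in stably transfected Huh7 cells; 1500 cells/well rested 2 h, exposed to compound in DMSO for 24 h at 37 °C, 5% CO2. Luminescence read 10 min after adding luciferase reagent at ambient temperature.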
# ELG1 genotoxic – induces genotoxicity in HEK293T cells with luciferase-tagged ELG1; Potency, µM (series often up to 46 µM), for the others: at the top dose activity change, positive = activation, usual class: activators; AID 504466; 1.3% of 330,000 active; HEK293T ELG1-luciferase reporter, luminescence, 16 h; also: % of control where 0% means no effect; nearly all actives have a fitted effect of over 60% in size
#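 Cells (2,000/well) expressing the ELG1-luciferase fusion are dosed by pin tool and kept 16 hr at 37 °C, 5% CO2. Signal comes from ONE-Glo luciferase reagent after 30 min at room temperature.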
# FLuc counter – firefly luciferase modulation, counter-screen for miR-21 project | P08659 | AID 588342 | Potency, µM (top dose mostly 57.5 µM), for inactives: at the highest dose activity change, negative = inhibition, usual class: inhibitors | 6.9% of 360,000 active | purified FLuc, Km substrates, luminescence inhibition;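 also: plate controls were vehicle for no effect and reference inhibitor for full effect; nearly all actives have a fitted effect of over 55% in size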
# Target sequence (P08659 whole entry, looked up): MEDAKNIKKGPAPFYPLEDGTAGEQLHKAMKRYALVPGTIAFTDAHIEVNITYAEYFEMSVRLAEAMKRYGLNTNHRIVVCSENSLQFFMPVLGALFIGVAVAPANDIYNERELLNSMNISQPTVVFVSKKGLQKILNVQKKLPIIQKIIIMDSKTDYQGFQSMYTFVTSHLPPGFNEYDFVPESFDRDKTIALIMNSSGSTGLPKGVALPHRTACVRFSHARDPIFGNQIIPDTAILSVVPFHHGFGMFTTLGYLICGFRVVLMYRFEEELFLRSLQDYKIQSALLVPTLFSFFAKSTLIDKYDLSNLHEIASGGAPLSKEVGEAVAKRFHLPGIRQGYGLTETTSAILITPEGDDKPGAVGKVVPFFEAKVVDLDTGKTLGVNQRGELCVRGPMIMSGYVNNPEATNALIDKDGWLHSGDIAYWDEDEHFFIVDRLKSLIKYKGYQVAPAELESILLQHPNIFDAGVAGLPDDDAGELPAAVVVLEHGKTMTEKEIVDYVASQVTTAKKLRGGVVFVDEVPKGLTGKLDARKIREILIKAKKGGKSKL
#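 Purified P. pyralis luciferase, 10 nM final, with Km-level 10 uM D-luciferin and 10 uM ATP in 50 mM Tris acetate pH 7.5, 10 mM Mg acetate, 0.01% Tween-20, 0.05% BSA; 6-point qHTS titration about 60 µM downward; luminescence read.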
# * = called active by the depositor; ? = inconclusive; . = no result given; ! = a repeat was not active; [ ] = dose if it differs, or a comment. Hits are enriched below; roughly 7.5% of the tested compounds scored in any of these assays. Calls follow the shape of the dose curve; as a rule, active = well fitted curve in the direction sought with a large enough effect; inconclusive = small, poorly fitted or top-dose-only effect, or another doubt; inactive = no such curve, though single readings can be large; an effect the other way counts as inactive or inconclusive. Potency is read from the fitted curve at half-maximal effect.
SMILES,SMN2 splice enh,NPC1 promoter act,Rab9 promoter act,ELG1 genotoxic,FLuc counter
CN(C)C(=O)CSc1nnc(CCN)o1,-3.3%,-4.5%,3.6%,-1.2%,4.9%
C/C(=N\Nc1nc2ccccc2[nH]1)c1ccc2c(c1)OCCO2,.,-38.3%,-5.2%,-4.3%,6.01µM*
O=C(CSc1ncnc2sc3c(c12)CCCC3)c1ccco1,13.2%,15.3%,?,-0.2%,12µM*
O=C(Nc1ccccc1N1CCOCC1)c1cnccn1,0.1%,-7.7%,4.3%,1.4%,0.8%
Cc1nc(-c2cccc(NC(=O)c3ccco3)c2)cs1,.,0.4%,10.7%,9.1%,?
CC1=NN(c2ccc(C(=O)O)cc2)C(=O)/C1=C/c1ccc(-c2ccccc2F)o1,.,-5.0%,4.9%,10.7%,4.78µM*
CCn1c(SCC(=O)NCc2ccco2)nc2c(c1=O)SC(C)C2 (configuration not stated),-1.9%,0.7%,1.1%,-2.8%,-0.3%
CC(C)c1ccc(-c2noc(SCC(=O)N(C)c3ccc(F)cc3)n2)cc1,.,.,.,.,6.01µM*
O=c1[nH]c(SCc2nc3c(cnn3-c3ccccc3)c(=O)[nH]2)nc2ccccc12,17.8µM*,?,2µM*,8.2%,?
c1ccc2oc(-c3ccn[nH]3)cc2c1,.,2.82µM*,3.16µM*,?,8.49µM*
CC(=O)NCCC(=O)N1CCCC(CNC(=O)c2ccc(-c3ccccc3)cc2)C1 (configuration not stated),-3.1%,-3.6%,10.6%,8.5%,15.1µM*
COc1ccc(-c2csc(Nc3cccc(C)n3)n2)cc1C,.,2.24µM*,1.58µM*,?,3.38µM*
COc1cccc(NC(=O)c2sc3nc4n(c(=O)c3c2C)CCC4)c1,.,?,3.98µM*,?,19µM*!
COc1ccc(Nc2ncnc3sc(-c4ccccc4)cc23)cc1OC,-6.0%,1.0%,-0.4%,-0.3%,12µM*
O=C1NN(c2ccc(F)cc2)C(=O)/C1=C/c1cccs1,.,-1.3%,-3.0%,-0.9%,23.9µM*
COc1ccc(C2=C/C(=C\c3cccc(OC(C)=O)c3)C(=O)O2)cc1,?,0.4%,2.0%,1.8%,23.9µM*
Cc1ccc(C)c(Nc2nc(-c3cccnc3)cs2)c1,.,12.6%,-0.2%[1.84 µM],-6.7%,?
COc1cccc(/C=N/NC(=O)CCc2ccccc2)c1,-3.8%,0.6%,1.3%,3.2%,10.7µM*
CCOc1cc2c(cc1OCC)C(c1ccccc1OC)OC(=O)C2 (configuration not stated),-15.0%,2.5%,-3.7%,1.0%,-2.2%
COc1ccc(-n2nc(C(=O)NCC(=O)N(C)Cc3ccccc3)c3ccccc3c2=O)cc1,.,2.3%,6.4%,-19.7%,16.9µM*
CN(Cc1cn(-c2ccccc2)nc1-c1cc2ccccc2o1)C(=O)CCC(=O)O,4.6%,17.3%,27.0%,?,3.01µM*
COc1ccc(OC)c(C(c2nnnn2CC2CCCO2)N2CCN(C3CCCC3)CC2)c1 (configuration not stated),-0.9%,-4.1%,-6.3%,0.4%,-1.0%
COc1ccc(CN=C2NN=C(c3ccccc3)CS2)cc1,?,18.0%,?,12.8%,26.9µM*
Cc1cc(C(=O)CN2C(=O)NC(C)(c3ccccc3)C2=O)c(C)n1CC1CCCO1 (configuration not stated),19.4%,10.3%,1.5%,1.0%,16.9µM*
Cc1cccc(NC(=O)CC(C)(C)C)c1,.,3.2%,0.2%,9.7%,2.6%
SMILES,SMN2 splice enh,NPC1 promoter act,Rab9 promoter act,ELG1 genotoxic,FLuc counter
O=[N+]([O-])c1cc2c(cc1CN1CCN(c3ccccc3)CC1)OCO2,.,19.9%,17.9%,8.6%,?
NC(N)=NC(=O)c1nc(Cl)c(N)nc1N,-31.5%,0.6%[46.1 µM],2.5%[46.1 µM],0.0%,2.2%
Cc1ccc(NN=C2c3ccccc3-c3ccccc32)cc1,27.4%,?,?,?,15.1µM*
Cc1ccc(C2(C)NC(=O)N(CC(=O)Nc3ccc(-c4nc5ccc(C)cc5s4)cc3)C2=O)cc1 (configuration not stated),.,1.78µM*,?,?,2.39µM*
O=C(COc1ccccc1)Nc1ccc(-c2ccc(N3CCOCC3)nn2)cc1,.,?,2.24µM*,?,?
Oc1ccc(-c2cn3c(n2)SCC3)cc1,9.4%,9.7%,3.7%,16.7%,?
CCN(CC)CCOC(=O)c1ccc(NC(=O)CCn2c(=O)oc3ccccc32)cc1,-1.5%,.,.,.,-9.2%
O=C(COC(=O)c1cccnc1Cl)c1ccccc1,15.2%,12.9%,2.5%,?,2.69µM*
O=C(/C=C/c1ccc(N2CCC(c3ccccc3)=N2)cc1)c1ccccc1,-9.6%,20.4%,19.6%,-2.1%,15.1µM*
Cc1cc(C)c(C)c(N=Nc2nc3ccccc3n2C)c1C,-41.3%,11.0%,18.7%,?,10.7µM*
Nc1ccc(Cc2nc3c(ccc4ccccc43)[nH]2)cc1,10.8%,3.98µM*,3.98µM*,?,13.5µM*
COc1ccc(-c2ccc(SCC(=O)N3CCOCC3)nn2)cc1OC,-21.7%,21.7%,3.7%,?,15.1µM*
Cc1ccc(-n2cc3c(=O)n(C)c(=O)n(C)c3c2)cc1C,2.9%,27.7%,26.9%,0.5%,?
O=C(N/N=C/c1ccc([N+](=O)[O-])cc1)c1ccc(NS(=O)(=O)c2cccs2)cc1,.,-0.4%,6.1%,1.3%,21.3µM*
Cc1ccc(O)c(C(=O)CC(=O)c2cccc(F)c2)c1,35.5µM*,?,?,7.0%,-6.6%[2.3 µM]
CNC(=O)c1ccsc1NC(=O)c1ccc2c(c1)CCCC2,11.2µM*,-2.8%,11.9%,17.2%,0.953µM*
Nc1ncc(S(=O)(=O)NCc2ccc(Cl)cc2)cn1,.,.,.,.,1.9%
O=C(O)/C=C/c1cn(-c2ccccc2)nc1-c1cc2ccccc2o1,.,-1.9%,0.3%,4.0%,15.1µM*
COc1ccc(CCNC(=O)CN2C(=O)NC3(CCc4ccccc43)C2=O)cc1 (configuration not stated),.,-4.1%,-4.4%,-1.2%,7.1%
O=C(NCc1ccccc1)c1noc2c1CCCC2,.,20.1%,21.4%,?,-18.4%
CCN(c1ccccc1)S(=O)(=O)c1ccc2[nH]c(=O)c(=O)[nH]c2c1,.,-0.2%,-0.4%,-0.6%,2.5%
CSc1ncccc1C(=O)Nc1ncc(C)s1,.,9.4%,-10.9%,0.1%,-12.9%
COC(=O)C(=O)C/C(=N/Nc1ncnc2ccccc12)c1ccc(Cl)cc1,.,-7.4%,-1.3%,4.8%,9.53µM*
COc1ccc(C)cc1Nc1c2c(nc3ccccc13)CCC2,-87.0%,-23.3%,-18.8%,-7.7%,5.2%
CCN(CC)c1ccc(NC(=O)c2cnn(CC)c2)cc1,2.4%,22.4%,8.5%,8.7%,?
Cc1cccc(NC(=O)/C=C/c2ccc(Cl)cc2)n1,3.55µM*,3.98µM*,2.24µM*,1.0%,1.07µM*
NS(=O)(=O)c1ccc(CCNC(=O)COC(=O)c2ccc([N+](=O)[O-])o2)cc1,.,.,.,3.4%,.

# Compound activity: PubChem, National Center for Advancing Translational Sciences (NCATS)
